# In PubChem BioAssay (EPA / NIEHS):
# Inconclusive results are not listed. Activity calls are given as the source filed them. Rule for the calls: active = hit-call score of the fitted dose curve at least 0.9, where 1 is the maximum; inconclusive = response in the unintended direction; inactive = score below 0.9.
# Target: Oxysterols receptor LXR-beta (Homo sapiens) (UniProt P55055)
# Assay: ATG_LXRb_TRANS: Attagene TRANS-FACTORIAL HepG2 Assay for human Liver X Receptor beta (LXRb) (AID 2282981)
# Details: HepG2 Attagene TRANS GAL4-LXRb reporter, mRNA
# Experimental: ATG_TRANS is a cell-based, multiplexed-readout assay that uses HepG2, a human liver cell line, with measurements taken at 24 hours after chemical dosing in a 24-well plate.ATG_LXRb_TRANS is one of 30 assay component(s) measured or calculated from the ATG_TRANS assay. It is designed to make measurements of mRNA induction, a form of inducible reporter, as detected with fluorescence intensity signals by Reverse transcription polymerase chain reaction (RT-PCR) and Capillary electrophoresis technology.Data from the assay component ATG_LXRb_TRANS was analyzed into 1 assay endpoint. This assay endpoint, ATG_LXRb_TRANS, was analyzed in the positive analysis fitting direction relative to DMSO as the negative control and baseline of activity. Using a type of inducible reporter, measures of mRNA for gain-of-signal activity can be used to understand the reporter gene at the transcription factor-level as they relate to the gene NR1H2. Furthermore, this assay endpoint can be referred to as a primary readout, because this assay has produced multiple assay endpoints where this one serves a reporter gene function. To generalize the intended target to other relatable targets, this assay endpoint is annotated to the nuclear receptor intended target family, where the subfamily is non-steroidal.
# Human liver HepG2 cells are transiently transfected with multiple reporter transcription units (MRTUs) in 6-well plates using FuGene 6 reagent (Roche; 3 ml FuGene/1 mg DNA). The MRTU constructs are regulated by a cis-regulating element (promoter). […] A major difference between the CIS and TRANS system is that in CIS activities of endogenous TFs are measured, whereas the TRANS assay evaluates changes in activities of exogenous, chimeric NR-Gal4 proteins. […] At the end of 24 hour incubation, total RNA was isolated using TriZol reagent (Invitrogen). The isolated RNA is then reverse-transcribed using oligo(dT) primer and Mo-MLV reverse transcriptase (Invitrogen) with DNAse I (Ambion) treatment for 30 min. The one-tenth of the produced cDNA was amplified by PCR using Taq DNA polymerase (Invitrogen) and two reporter sequence-specific primers. The PCR products were fluorescently labeled by primer extension with 6-arboxyfluorescein (6-FAM) 5'-labeled reporter sequence-specific primer (2 min at 95 C, 20 s at 68 C and 10 min at 72 C) and these products were digested with 5U of HpaI (New England Biolabs) for 2h at 37 C. The fragments were purified using Qiaquick PCR columns (Qiagen), analyzed on an ABI 3130xL genetic analyzer (Applied Biosystems) with peak positions identified by using a set of X-rhodamine (ROX)-labeled MapMarker1000 molecular weight standards (BioVentures). The raw capillary electrophoresis data was processed using Attagraph software (Attagene).
# Oxysterols receptor LXR-beta (Homo sapiens), sequence (P55055 whole entry, looked up): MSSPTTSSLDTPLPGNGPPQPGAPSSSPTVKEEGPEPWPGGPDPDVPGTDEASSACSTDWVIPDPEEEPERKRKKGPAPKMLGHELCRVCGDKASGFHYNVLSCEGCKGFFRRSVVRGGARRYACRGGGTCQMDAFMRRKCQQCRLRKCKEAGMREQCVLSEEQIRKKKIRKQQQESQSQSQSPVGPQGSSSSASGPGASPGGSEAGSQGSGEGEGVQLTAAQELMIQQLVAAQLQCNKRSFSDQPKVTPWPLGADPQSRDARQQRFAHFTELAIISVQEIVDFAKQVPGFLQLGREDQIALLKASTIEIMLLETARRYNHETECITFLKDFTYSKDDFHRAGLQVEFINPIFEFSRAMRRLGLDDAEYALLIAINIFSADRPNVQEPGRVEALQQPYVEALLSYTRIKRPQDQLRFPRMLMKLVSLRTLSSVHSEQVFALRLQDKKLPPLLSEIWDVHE
Compound,outcome,AC50
CC1(C(=O)Nc2ccc(O)c(Cl)c2Cl)CCCCC1,inactive,–
CCOP(=S)(OCC)Oc1ccc2c(C)c(Cl)c(=O)oc2c1,inactive,–
CCC(CC)Nc1c([N+](=O)[O-])cc(C)c(C)c1[N+](=O)[O-],inactive,–
CCOP(=S)(OCC)OC(Cl)C(Cl)(Cl)Cl (stereo not given),inactive,–
CCOP(=O)(NC(C)C)Oc1ccc(SC)c(C)c1 (stereo not given),inactive,–
CCCSP(=O)(OCC)Oc1ccc(Br)cc1Cl (stereo not given),inactive,–
CN(C)NC(=O)CCC(=O)O,inactive,–
CCOP(=S)(OCC)Oc1ccc([N+](=O)[O-])cc1,inactive,–
CCCOc1nn(C(=O)NS(=O)(=O)c2ccccc2C(=O)OC)c(=O)n1C,inactive,–
CCCCSP(=O)(SCCCC)SCCCC,inactive,–
CCOP(=S)(Oc1cnc(C(C)(C)C)nc1)OC(C)C (stereo not given),–,11.1 µM (active)
CCCSP(=O)(OCC)SCCC,inactive,–
CON=C(C(=O)OC)c1ccccc1CON=C(C)c1cccc(C(F)(F)F)c1,inactive,–
CCc1cccc(CC)c1N(COC)C(=O)CCl,inactive,–
CC(=NC#N)N(C)Cc1ccc(Cl)nc1,inactive,–
FC(F)C(F)(F)OCC(Cn1cncn1)c1ccc(Cl)cc1Cl (stereo not given),inactive,–
C#CCC1=C(C)C(OC(=O)C2C(C=C(C)C)C2(C)C)CC1=O (stereo not given),inactive,–
CC(COc1ccc(Oc2ccccc2)cc1)Oc1ccccn1 (stereo not given),inactive,–
C[N+]1(C)CCCCC1,inactive,–
CC(Oc1cccc(Cl)c1)C(=O)O (stereo not given),inactive,–

Compound,outcome,AC50
CCOP(=S)(OCC)Oc1cc(C)nc(C(C)C)n1,inactive,–
Cc1ccn2nc(S(=O)(=O)Nc3c(F)cccc3F)nc2n1,inactive,–
Cc1nn(-c2cc(NS(C)(=O)=O)c(Cl)cc2Cl)c(=O)n1C(F)F,inactive,–
C[Si](Cn1cncn1)(c1ccc(F)cc1)c1ccc(F)cc1,inactive,–
O=C(O)c1cc(Oc2ccc(C(F)(F)F)cc2Cl)ccc1[N+](=O)[O-],inactive,–
O=c1ccc(=O)[nH][nH]1,inactive,–
CCc1cnc(C2=NC(C)(C(C)C)C(=O)N2)c(C(=O)O)c1 (stereo not given),inactive,–
Cc1cc(C2CC2)nc(Nc2ccccc2)n1,inactive,–
CNC(=O)ON=C(SC)C(=O)N(C)C,inactive,–
COP(=O)(OC)SCn1c(=O)oc2cc(Cl)cnc21,inactive,–
CNc1cnn(-c2cccc(C(F)(F)F)c2)c(=O)c1Cl,inactive,–
CCCCOC(=O)[C@@H](C)Oc1ccc(Oc2ccc(C#N)cc2F)cc1,inactive,–
C#CC(C)(C)NC(=O)c1cc(Cl)cc(Cl)c1,inactive,–
CNC(=O)ON=C(C)SC,inactive,–
CCOP(=O)(SC(C)CC)N1CCSC1=O (stereo not given),inactive,–
CCC(=O)Nc1ccc(Cl)c(Cl)c1,inactive,–
COP(=O)(NC(C)=O)SC (stereo not given),inactive,–
CC[C@H](C)[C@H]1O[C@]2(C=C[C@@H]1C)C[C@@H]1C[C@@H](C/C=C(\C)[C@@H](O[C@H]3C[C@H](OC)[C@@H](O[C@H]4C[C@H](OC)[C@@H](NC)[C@H](C)O4)[C@H](C)O3)[C@@H](C)/C=C/C=C3\CO[C@@H]4[C@H](O)C(C)=C[C@@H](C(=O)O1)[C@]34O)O2,inactive,–
N#CSCSC#N,inactive,–
C=C(C)[C@H]1Cc2c(ccc3c2O[C@@H]2COc4cc(OC)c(OC)cc4[C@@H]2C3=O)O1,inactive,–
